Laboratory results published in PubChem BioAssay (NCATS).
Inconclusive results are not listed. Activity calls are given as the source filed them. Unless noted, the call rests on the fitted dose curve; in most records, active means well fitted curve in the direction sought with a large enough effect; inconclusive means small, poorly fitted or top-dose-only effect, or another doubt; inactive means no such curve, though single readings can be large; an effect the other way counts as inactive or inconclusive.

Legend:
[1] = biological target: Lysosomal acid glucosylceramidase (Homo sapiens) (UniProt P04062); assay: Glucocerebrosidase-p2 (AID 348; in the data active means potency below about 10 µM; further: potency means the concentration at half of the fitted maximal effect); details: purified GBA, blue fluorogenic substrate, 40 min
In short: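 Normal human glucocerebrosidase (0.2 nM) with blue fluorogenic substrate (80 uM final) in citrate/phosphate pH 5.9 with 10mM sodium taurocholate, 0.01% tween-20; 40 min RT, NaOH/glycine stop; fluorescence Ex 365/Em 440; AC50 from a titration from 0.6 nM upwards.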

[2] = AP1 Signaling Pathway (AID 357; active means well fitted curve in either direction with a large enough effect, not every such curve was filed as active;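 further: ME-180 reporter cells stimulated with EGF at its EC50 level; on the % scale 0 is the no-effect control and ±100 the full control effect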)
In short: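 AP-1-bla ME-180 cells, Opti-MEM + 0.5% dialyzed FBS, plated overnight 37 °C. Cpd titration + EC50 EGF, 5 h 37 °C. CCF4 2.5 h RT; ex 405, em 460/530 ratio → %activity, AC50.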

[3] = NFAT Signaling Pathway (AID 444; active means well fitted curve in either direction with a large enough effect, not every such curve was filed as active;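 further: carbachol stimulus at about its EC50 of 1 µM final; on the % scale 0 is the no-effect control and ±100 the full control effect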); details: Jurkat NFAT-bla M1, carbachol, beta-lactamase ratio, 5 h; at 7.69 µM (top of the series)
In short: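 Jurkat cells with NFAT-driven β-lactamase reporter and co-expressed M1 receptor, stimulated with carbachol (final 1 uM, ~EC50), compound titration, 5 h at 37 °C. CCF4 loaded 1 h at RT; 460/530 nm ratio gave %activity and AC50.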

[4] = Stat Signaling Pathway (AID 446; active means well fitted curve in either direction with a large enough effect, not every such curve was filed as active;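 further: ME-180 cervical cancer cells given 40 pM IL-6 alongside compound; SIE-controlled beta-lactamase reporter measured as 460/530 nm FRET emission ratio; on the % scale 0 is the no-effect control and ±100 the full control effect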)
In short: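 Normalization used AC90 stimulation (300 pM IL-6) and AC90 inhibition (125 nM pan-JAK inhibitor at 40 pM IL-6). The underlying signal is SIE-driven beta-lactamase in ME-180 cells after 5 h IL-6 exposure with compound.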

[5] = biological target: Glucocorticoid receptor (Homo sapiens) (UniProt P04150); assay: GR-GFP Redistribution (AID 450;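 active means compounds whose dose series gives a full or clear partial fitted curve of increased nuclear translocation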; further: potency means the concentration at half of the fitted maximal effect); details: U2OS GR-GFP nuclear translocation, laser cytometry, 2 h
[6] = biological target: Glucocorticoid receptor (Homo sapiens) (UniProt P04150); assay: GR-EFC Redistribution (AID 451; calls by dose curve; further: potency means the concentration at half of the fitted maximal effect); details: CHO-K1 GR-EFC translocation, beta-gal luminescence, 2 h
In short: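 CHO-K1 cells expressing nuclear EA and GR-ED fragments of b-gal; compounds titrated up to 46 uM final, 2 h at 37 C. GR nuclear translocation read as complemented b-gal luminescence after 1 h RT detection.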

[7] = biological target: Mitogen-activated protein kinase 10 (Mus musculus) (UniProt Q61831); assay: JNK3 AlphaScreen Assay (AID 530; active means well fitted curve in either direction with a large enough effect, not every such curve was filed as active;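 further: kinase came from lysate of stimulated human HepG2 cells; signal reports phosphorylation of biotinylated GST-cJun 1-79 at Ser73 with 10 µM ATP; on the % scale 0 is the no-effect control and ±100 the full control effect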)
In short: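 Activity was read by AlphaScreen after JNK3-containing HepG2 lysate (cytokine pre-activated) phosphorylated biotinylated GST-cJun with 10 uM ATP at room temperature. Phospho-Ser73 cJun antibody with Protein-A acceptor beads provided detection.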

[8] = biological target: 3',5'-cyclic-AMP phosphodiesterase 4B (Homo sapiens) (UniProt Q07343); assay: qHTS Assay for Inhibitors of PDE-IV (AID 607; active means well fitted activation curve with a large enough effect in the main read-out, with a control signal flat, not every such curve was filed as active; further: % of control where 0% means no effect)
In short: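 HEK293 ACTOne cells with CNG channel (1000/well), endogenous PDE4; membrane potential dye, compounds up to 22.9 uM final. Fluorescence Ex 535/Em 590; RO 20-1724 (100 uM final) as reference.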

[9] = biological target: Rap guanine nucleotide exchange factor 3 (Homo sapiens) (UniProt O95398); assay: Confirmatory qHTS for agonist of cAMP-regulated guanine nucleotide exchange factor 3 (EPAC1) (AID 1645881);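 further: EPAC1 catalysed release of BODIPY-GDP from Rap1B seen as fluorescence loss; 100% = effect of cAMP agonist control; nearly all actives have a fitted effect of over 75% in size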
[10] = biological target: Rap guanine nucleotide exchange factor 4 (Homo sapiens) (UniProt Q8WZA2); assay: Confirmatory qHTS for agonist of cAMP-regulated guanine nucleotide exchange factor 4 (EPAC2) (AID 1645884);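 further: nucleotide exchange releases bodipy-GDP from Rap1 and this lowers its fluorescence; on the % scale 0 is the no-effect control and ±100 the full control effect; nearly all actives have a fitted effect of over 65% in size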
[11] = biological target: Rap guanine nucleotide exchange factor 3 (Homo sapiens) (UniProt O95398); assay: Counterscreen qHTS for antagonist of cAMP-regulated guanine nucleotide exchange factor 3 (EPAC1) (AID 1645888);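 further: fluorescence loss as bound BODIPY-GDP is released from Rap1B; % of control where 0% means no effect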
In short: (§1)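 Rap1B–BODIPY-GDP (250 nM) with 50 uM GDP; compounds pin-transferred to 9.74 nM–152 uM final (activator) or from 7.32 nM upwards (inhibitor). Fluorescence Ex/Em 480/540 nm read at 5 and 30 min, then after adding cAMP or buffer, at room temperature.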

[12] = biological target: Rap guanine nucleotide exchange factor 4 (Homo sapiens) (UniProt Q8WZA2); assay: Confirmatory qHTS for antagonist of cAMP-regulated guanine nucleotide exchange factor 4 (EPAC2) (AID 1645885); further: nearly all actives have a fitted effect of over 25% in size
[13] = biological target: Rap guanine nucleotide exchange factor 3 (Homo sapiens) (UniProt O95398); assay: Counterscreen qHTS for agonist of cAMP-regulated guanine nucleotide exchange factor 3 (EPAC1) (AID 1645889); further: % of control where 0% means no effect; nearly all actives have a fitted effect of over 40% in size
In short: as §1

Sequence of Rap guanine nucleotide exchange factor 4 (Homo sapiens) (Q8WZA2 whole entry, looked up): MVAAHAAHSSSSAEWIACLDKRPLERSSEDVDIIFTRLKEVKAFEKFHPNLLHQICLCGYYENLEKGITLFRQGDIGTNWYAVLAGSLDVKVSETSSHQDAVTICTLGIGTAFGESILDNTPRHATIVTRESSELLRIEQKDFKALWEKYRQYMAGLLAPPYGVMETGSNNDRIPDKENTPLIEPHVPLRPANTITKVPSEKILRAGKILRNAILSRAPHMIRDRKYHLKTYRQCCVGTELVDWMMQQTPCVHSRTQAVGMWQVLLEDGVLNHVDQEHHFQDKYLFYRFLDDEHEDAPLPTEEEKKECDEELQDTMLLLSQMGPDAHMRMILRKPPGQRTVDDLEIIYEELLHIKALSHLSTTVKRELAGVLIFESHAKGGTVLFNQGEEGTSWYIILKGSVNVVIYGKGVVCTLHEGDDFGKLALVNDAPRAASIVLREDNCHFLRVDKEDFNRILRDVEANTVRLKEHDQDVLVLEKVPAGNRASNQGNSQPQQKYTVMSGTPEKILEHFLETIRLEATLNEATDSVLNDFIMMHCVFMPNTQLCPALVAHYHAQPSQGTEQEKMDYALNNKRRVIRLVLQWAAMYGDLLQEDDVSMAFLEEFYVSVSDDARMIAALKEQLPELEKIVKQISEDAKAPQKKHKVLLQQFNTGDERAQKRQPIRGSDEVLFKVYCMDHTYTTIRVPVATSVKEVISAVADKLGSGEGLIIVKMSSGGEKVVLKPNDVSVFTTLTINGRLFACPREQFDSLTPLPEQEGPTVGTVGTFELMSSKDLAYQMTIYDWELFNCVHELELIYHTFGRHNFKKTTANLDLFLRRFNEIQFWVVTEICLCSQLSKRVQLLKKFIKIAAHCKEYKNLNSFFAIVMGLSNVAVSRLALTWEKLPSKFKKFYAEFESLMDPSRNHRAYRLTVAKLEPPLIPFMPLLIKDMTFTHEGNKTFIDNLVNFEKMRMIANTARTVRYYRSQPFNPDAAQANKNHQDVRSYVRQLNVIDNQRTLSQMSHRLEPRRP
Sequence of Rap guanine nucleotide exchange factor 3 (Homo sapiens) (O95398 whole entry, looked up): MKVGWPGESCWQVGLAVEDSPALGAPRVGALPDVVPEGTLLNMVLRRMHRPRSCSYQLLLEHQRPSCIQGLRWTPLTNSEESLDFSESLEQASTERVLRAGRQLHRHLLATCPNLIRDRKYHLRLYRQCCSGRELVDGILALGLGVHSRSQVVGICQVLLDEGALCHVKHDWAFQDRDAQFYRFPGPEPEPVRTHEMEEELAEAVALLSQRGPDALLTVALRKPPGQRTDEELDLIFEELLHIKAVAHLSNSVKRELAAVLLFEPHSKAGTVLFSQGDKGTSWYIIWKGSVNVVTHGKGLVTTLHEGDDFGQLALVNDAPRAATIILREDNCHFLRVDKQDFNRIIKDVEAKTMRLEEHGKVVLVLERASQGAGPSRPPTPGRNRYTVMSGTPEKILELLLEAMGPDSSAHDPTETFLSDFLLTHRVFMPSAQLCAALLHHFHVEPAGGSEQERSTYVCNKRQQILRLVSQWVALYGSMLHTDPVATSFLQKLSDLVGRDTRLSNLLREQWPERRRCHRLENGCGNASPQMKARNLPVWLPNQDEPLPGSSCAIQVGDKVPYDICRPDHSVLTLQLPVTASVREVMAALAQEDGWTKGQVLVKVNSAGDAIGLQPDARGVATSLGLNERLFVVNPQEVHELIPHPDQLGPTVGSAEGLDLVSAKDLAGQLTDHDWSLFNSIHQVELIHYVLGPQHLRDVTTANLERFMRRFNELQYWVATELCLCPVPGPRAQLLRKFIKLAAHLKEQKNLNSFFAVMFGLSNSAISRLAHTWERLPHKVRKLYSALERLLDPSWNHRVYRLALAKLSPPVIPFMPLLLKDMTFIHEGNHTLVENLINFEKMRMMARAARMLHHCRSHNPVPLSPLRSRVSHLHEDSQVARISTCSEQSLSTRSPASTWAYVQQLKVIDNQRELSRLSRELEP
Sequence of Glucocorticoid receptor (Homo sapiens) (P04150 whole entry, looked up, the tested form may be a part): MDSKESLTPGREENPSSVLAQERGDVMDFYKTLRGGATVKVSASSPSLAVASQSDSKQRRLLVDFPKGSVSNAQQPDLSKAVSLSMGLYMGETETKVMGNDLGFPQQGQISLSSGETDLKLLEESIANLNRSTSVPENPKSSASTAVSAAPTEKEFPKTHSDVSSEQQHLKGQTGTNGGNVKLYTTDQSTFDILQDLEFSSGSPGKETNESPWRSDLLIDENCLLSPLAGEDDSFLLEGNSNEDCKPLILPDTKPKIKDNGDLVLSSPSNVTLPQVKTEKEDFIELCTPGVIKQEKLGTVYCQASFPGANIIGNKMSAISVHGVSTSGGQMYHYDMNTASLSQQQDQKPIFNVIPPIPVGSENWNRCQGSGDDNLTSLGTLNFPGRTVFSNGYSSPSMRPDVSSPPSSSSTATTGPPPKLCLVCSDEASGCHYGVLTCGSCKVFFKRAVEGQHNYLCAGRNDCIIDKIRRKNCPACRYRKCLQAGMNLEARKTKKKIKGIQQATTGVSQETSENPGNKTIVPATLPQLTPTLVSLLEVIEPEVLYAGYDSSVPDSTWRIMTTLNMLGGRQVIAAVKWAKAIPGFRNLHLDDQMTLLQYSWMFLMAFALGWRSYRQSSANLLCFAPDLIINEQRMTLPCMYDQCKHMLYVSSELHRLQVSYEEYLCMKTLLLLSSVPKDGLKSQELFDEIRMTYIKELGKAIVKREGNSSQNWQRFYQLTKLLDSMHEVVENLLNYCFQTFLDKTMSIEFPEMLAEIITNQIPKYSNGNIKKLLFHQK
Sequence of 3',5'-cyclic-AMP phosphodiesterase 4B (Homo sapiens) (Q07343 whole entry, looked up): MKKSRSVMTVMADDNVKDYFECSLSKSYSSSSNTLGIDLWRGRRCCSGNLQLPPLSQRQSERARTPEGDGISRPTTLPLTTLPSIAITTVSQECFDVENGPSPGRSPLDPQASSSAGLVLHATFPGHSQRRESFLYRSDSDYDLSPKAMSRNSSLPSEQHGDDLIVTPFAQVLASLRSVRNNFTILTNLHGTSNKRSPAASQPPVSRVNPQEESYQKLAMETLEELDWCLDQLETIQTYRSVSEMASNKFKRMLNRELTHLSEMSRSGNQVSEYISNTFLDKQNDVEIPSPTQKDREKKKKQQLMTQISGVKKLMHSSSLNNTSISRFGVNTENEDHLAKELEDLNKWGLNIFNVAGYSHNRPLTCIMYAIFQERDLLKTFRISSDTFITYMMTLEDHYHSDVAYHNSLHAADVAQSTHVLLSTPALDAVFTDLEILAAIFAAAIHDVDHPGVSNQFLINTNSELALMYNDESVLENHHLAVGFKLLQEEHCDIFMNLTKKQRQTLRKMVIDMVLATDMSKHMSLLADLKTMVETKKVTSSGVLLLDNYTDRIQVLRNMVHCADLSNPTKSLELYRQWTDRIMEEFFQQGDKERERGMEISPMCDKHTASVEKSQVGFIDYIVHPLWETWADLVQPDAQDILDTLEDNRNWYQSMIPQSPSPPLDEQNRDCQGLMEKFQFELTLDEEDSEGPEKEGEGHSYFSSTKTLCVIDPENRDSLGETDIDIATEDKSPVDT
Sequence of Lysosomal acid glucosylceramidase (Homo sapiens) (P04062 whole entry, looked up): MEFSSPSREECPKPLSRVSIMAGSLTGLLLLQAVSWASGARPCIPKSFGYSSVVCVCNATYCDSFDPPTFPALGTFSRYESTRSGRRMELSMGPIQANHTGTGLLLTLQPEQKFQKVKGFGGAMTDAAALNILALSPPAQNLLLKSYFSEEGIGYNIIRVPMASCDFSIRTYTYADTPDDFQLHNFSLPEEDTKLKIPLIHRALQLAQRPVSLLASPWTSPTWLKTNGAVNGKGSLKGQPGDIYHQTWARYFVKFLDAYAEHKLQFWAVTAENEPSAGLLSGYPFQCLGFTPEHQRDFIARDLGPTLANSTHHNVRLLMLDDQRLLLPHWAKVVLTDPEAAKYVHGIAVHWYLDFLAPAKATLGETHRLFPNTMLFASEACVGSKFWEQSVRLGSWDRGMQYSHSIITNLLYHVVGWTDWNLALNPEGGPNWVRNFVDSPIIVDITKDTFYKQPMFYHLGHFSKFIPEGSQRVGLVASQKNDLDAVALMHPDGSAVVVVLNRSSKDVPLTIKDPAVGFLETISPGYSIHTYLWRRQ

O=C1NC(=S)NC(=O)C1=Cc1cccc2cc3ccccc3cc12
inactive: Potency [1] > 11.4 µM | outcome [2] | activity change, negative = inhibition [3] -8.51% | outcome [4] | Potency [5] > 46 µM | Potency [6] > 9.22 µM | activity change, negative = inhibition [7] -7.37% [at 11.4 µM] | Potency [8] | Potency [9] | Potency [10] | outcome [11]

Cn1cccc1/C=C1\C(=O)NC(=O)N(Cc2ccccc2Cl)C1=O
inactive: Potency [9] | Potency [10] | Potency [12] | outcome [11] | Potency [13]
